Experimental data: PubChem BioAssay AID1159580 (chemical genetic matrix, 2015)
Hit rate of the full screen: of about 5,500 compounds, about 2,000 (36%) were called active. Roughly 18% stayed inconclusive and do not appear here. Cut-off read from the data, not from the text of the source: active = normalized growth mostly below about 0.91 (no sharp cut-off); inconclusive = no clear call, values can overlap the other calls; inactive = mostly above about 0.92. Some of the results follow.

Assay: chemical genetic growth profiling, strain panel (AID 1159580);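 note: tested at 20 µM; growth read once vehicle control cultures reached saturation at 30 °C; 1 = growth at the plate median or of vehicle wells; lower values mean less growth of the strain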
Settings: growth OD

Measured: normalized growth

O=C(Oc1cc(OC(=O)c2ccccc2)c2c(c1)O[C@H](c1ccc(OC(=O)c3ccccc3)c(OC(=O)c3ccccc3)c1)[C@@H](OC(=O)c1ccccc1)C2)c1ccccc1
inactive: S. cerevisiae deletion strains, locus YAL021C, strain ccr4, hits give low values 1.01 | S. cerevisiae deletion strains, locus YAL026C, strain drs2, hits give low values 0.998 | S. cerevisiae deletion strains, locus YAL030W, strain snc1, hits give low values 0.991 | S. cerevisiae deletion strains, locus YBL061C, strain skt5, hits give low values 0.99 | S. cerevisiae deletion strains, locus YBR009C, strain hhf1, hits give low values 0.982 | S. cerevisiae deletion strains, locus YBR021W, strain FUR4, hits give low values 1.07 | S. cerevisiae deletion strains, locus YBR023C, strain chs3, hits give low values 0.999 | S. cerevisiae deletion strains, locus YBR171W, strain sec66, hits give low values 0.997 | S. cerevisiae deletion strains, locus YBR229C, strain ROT2, hits give low values 1.04 | S. cerevisiae deletion strains, locus YBR231C, strain swc5, hits give low values 0.99 | S. cerevisiae deletion strains, locus YBR279W, strain paf1, hits give low values 1 | S. cerevisiae deletion strains, locus YCL011C, strain gbp2, hits give low values 0.987 | S. cerevisiae deletion strains, locus YCL016C, strain dcc1, hits give low values 0.994 | S. cerevisiae deletion strains, locus YCL029C, strain bik1, hits give low values 1.05 | S. cerevisiae deletion strains, locus YCL061C, strain MRC1, hits give low values 0.999 | S. cerevisiae deletion strains, locus YCL069W, strain vba3, hits give low values 1 | S. cerevisiae deletion strains, locus YCR088W, strain abp1, hits give low values 0.993 | S. cerevisiae deletion strains, locus YDL005C, strain med2, hits give low values 0.991 | S. cerevisiae deletion strains, locus YDL035C, strain GPR1, hits give low values 1.04 | S. cerevisiae deletion strains, locus YDL040C, strain nat1, hits give low values 0.991 | S. cerevisiae deletion strains, locus YDL074C, strain BRE1, hits give low values 1.14 | S. cerevisiae deletion strains, locus YDL101C, strain DUN1, hits give low values 1.05 | S. cerevisiae deletion strains, locus YDL185W, strain tfp1, hits give low values 1.06 | S. cerevisiae deletion strains, locus YDL192W, strain arf1, hits give low values 1.07 | S. cerevisiae deletion strains, locus YDR001C, strain nth1, hits give low values 0.994 | S. cerevisiae deletion strains, locus YDR069C, strain doa4, hits give low values 0.986 | S. cerevisiae deletion strains, locus YDR101C, strain arx1, hits give low values 1.03 | S. cerevisiae deletion strains, locus YDR137W, strain rgp1, hits give low values 1.03 | S. cerevisiae deletion strains, locus YDR159W, strain sac3, hits give low values 0.999 | S. cerevisiae deletion strains, locus YDR162C, strain NBP2, hits give low values 1.03 | S. cerevisiae deletion strains, locus YDR195W, strain ref2 0.953 | S. cerevisiae deletion strains, locus YDR297W, strain sur2, hits give low values 1 | S. cerevisiae deletion strains, locus YDR318W, strain mcm21, hits give low values 1.04 | S. cerevisiae deletion strains, locus YDR334W, strain swr1, hits give low values 0.992 | S. cerevisiae deletion strains, locus YDR335W, strain msn5, hits give low values 0.999 | S. cerevisiae deletion strains, locus YDR388W, hits give low values 1.04 | S. cerevisiae deletion strains, locus YDR392W, strain spt3, hits give low values 0.927 | S. cerevisiae deletion strains, locus YDR502C, strain sam2, hits give low values 1.06 | S. cerevisiae deletion strains, locus YEL003W, strain gim4, hits give low values 0.994 | S. cerevisiae deletion strains, locus YEL037C, strain rad23, hits give low values 0.991 | S. cerevisiae deletion strains, locus YEL061C, strain CIN8 (second series), hits give low values 0.999 | S. cerevisiae deletion strains, locus YEL061C, strain CIN8, hits give low values 1.02 | S. cerevisiae deletion strains, locus YER015W, strain faa2, hits give low values 0.987 | S. cerevisiae deletion strains, locus YER016W, strain bim1, hits give low values 0.991 | S. cerevisiae deletion strains, locus YER110C, hits give low values 1.06 | S. cerevisiae deletion strains, locus YER111C, strain swi4, hits give low values 0.999 | S. cerevisiae deletion strains, locus YER155C, strain BEM2 (second series), hits give low values 0.993 | S. cerevisiae deletion strains, locus YER155C, strain BEM2, hits give low values 1.04 | S. cerevisiae deletion strains, locus YER167W, strain BCK2, hits give low values 1.03 | S. cerevisiae deletion strains, locus YFR010W, strain ubp6, hits give low values 0.993 | S. cerevisiae deletion strains, locus YGL078C, strain dbp3, hits give low values 1.04 | S. cerevisiae deletion strains, locus YGL086W, strain mad1, hits give low values 1.04 | S. cerevisiae deletion strains, locus YGL167C, strain pmr1, hits give low values 0.993 | S. cerevisiae deletion strains, locus YGL173C, strain kem1, hits give low values 0.998 | S. cerevisiae deletion strains, locus YGL227W, strain vid30, hits give low values 0.982 | S. cerevisiae deletion strains, locus YGL240W, strain doc1, hits give low values 0.977 | S. cerevisiae deletion strains, locus YGL248W, strain PDE1, hits give low values 1.08 | S. cerevisiae deletion strains, locus YGL253W, strain hxk2, hits give low values 1 | S. cerevisiae deletion strains, locus YGR135W, strain pre9, hits give low values 1.09 | S. cerevisiae deletion strains, locus YGR252W, strain gcn5, hits give low values 1.17 | S. cerevisiae deletion strains, locus YHR013C, strain ard1, hits give low values 0.958 | S. cerevisiae deletion strains, locus YHR027C, strain rpn1, hits give low values 1 | S. cerevisiae deletion strains, locus YHR079C, strain IRE1 (second series), hits give low values 1.05 | S. cerevisiae deletion strains, locus YHR094C, strain hxt1, hits give low values 1.03 | S. cerevisiae deletion strains, locus YHR129C, strain ARP1, hits give low values 1.05 | S. cerevisiae deletion strains, locus YHR142W, strain chs7, hits give low values 1.03 | S. cerevisiae deletion strains, locus YHR200W, strain rpn10, hits give low values 1.05 | S. cerevisiae deletion strains, locus YIL066C, strain RNR3, hits give low values 1.05 | S. cerevisiae deletion strains, locus YIL073C, strain SPO22, hits give low values 1.16 | S. cerevisiae deletion strains, locus YIL125W, strain kgd1, hits give low values 1.02 | S. cerevisiae deletion strains, locus YIR030C, strain dcg1, hits give low values 1.03 | S. cerevisiae deletion strains, locus YJL092W, strain hpr5, hits give low values 0.993 | S. cerevisiae deletion strains, locus YJL095W, strain BCK1 (second series), hits give low values 0.998 | S. cerevisiae deletion strains, locus YJL095W, strain BCK1, hits give low values 1.12 | S. cerevisiae deletion strains, locus YJL115W, strain asf1, hits give low values 0.984 | S. cerevisiae deletion strains, locus YJL129C, strain trk1, hits give low values 0.999 | S. cerevisiae deletion strains, locus YJL134W, strain LCB3, hits give low values 1.03 | S. cerevisiae deletion strains, locus YJL154C, strain vps35, hits give low values 0.997 | S. cerevisiae deletion strains, locus YJL164C, strain tpk1, hits give low values 0.974 | S. cerevisiae deletion strains, locus YJL166W, strain qcr8, hits give low values 0.986 | S. cerevisiae deletion strains, locus YJL168C, strain set2, hits give low values 1.06 | S. cerevisiae deletion strains, locus YJL187C, strain SWE1 (second series), hits give low values 1.07 | S. cerevisiae deletion strains, locus YJL187C, strain SWE1, hits give low values 1 | S. cerevisiae deletion strains, locus YJR075W, strain HOC1, hits give low values 1.05 | S. cerevisiae deletion strains, locus YKL009W, strain mrt4, hits give low values 1.05 | S. cerevisiae deletion strains, locus YKL068W, hits give low values 1.02 | S. cerevisiae deletion strains, locus YKL085W, strain MDH1 (second series), hits give low values 1.01 | S. cerevisiae deletion strains, locus YKL085W, strain MDH1, hits give low values 1.01 | S. cerevisiae deletion strains, locus YKL160W, strain elf1, hits give low values 1.01 | S. cerevisiae deletion strains, locus YKL190W, strain CNB1, hits give low values 0.999 | S. cerevisiae deletion strains, locus YKR001C, strain vps1, hits give low values 1.08 | S. cerevisiae deletion strains, locus YKR026C, strain gcn3, hits give low values 0.968 | S. cerevisiae deletion strains, locus YKR091W, strain srl3, hits give low values 0.996 | S. cerevisiae deletion strains, locus YLL001W, strain dnm1, hits give low values 1.01 | S. cerevisiae deletion strains, locus YLL026W, hits give low values 0.985 | S. cerevisiae deletion strains, locus YLL041C, strain sdh2, hits give low values 1 | S. cerevisiae deletion strains, locus YLR027C, strain aat2, hits give low values 0.995 | S. cerevisiae deletion strains, locus YLR039C, strain RIC1, hits give low values 1.24 | S. cerevisiae deletion strains, locus YLR058C, strain SHM2, hits give low values 1.04 | S. cerevisiae deletion strains, locus YLR102C, strain apc9, hits give low values 1.03 | S. cerevisiae deletion strains, locus YLR221C, strain rsa3, hits give low values 1 | S. cerevisiae deletion strains, locus YLR258W, strain gsy2, hits give low values 0.993 | S. cerevisiae deletion strains, locus YLR262C, strain YPT6 (second series), hits give low values 0.993 | S. cerevisiae deletion strains, locus YLR268W, strain sec22, hits give low values 1.04 | S. cerevisiae deletion strains, locus YLR320W, strain mms22, hits give low values 0.975 | S. cerevisiae deletion strains, locus YLR330W, strain CHS5, hits give low values 1.04 | S. cerevisiae deletion strains, locus YLR342W, strain FKS1 (second series), hits give low values 1.06 | S. cerevisiae deletion strains, locus YLR342W, strain FKS1, hits give low values 0.989 | S. cerevisiae deletion strains, locus YLR357W, strain rsc2, hits give low values 0.979 | S. cerevisiae deletion strains, locus YLR370C, strain arc18, hits give low values 0.999 | S. cerevisiae deletion strains, locus YLR371W, strain rom2, hits give low values 1.08 | S. cerevisiae deletion strains, locus YLR384C, strain iki3, hits give low values 1.01 | S. cerevisiae deletion strains, locus YLR418C, strain cdc73, hits give low values 1.15 | S. cerevisiae deletion strains, locus YML016C, strain PPZ1, hits give low values 1.02 | S. cerevisiae deletion strains, locus YML032C, strain rad52, hits give low values 1.04 | S. cerevisiae deletion strains, locus YML120C, strain ndi1, hits give low values 1.01 | S. cerevisiae deletion strains, locus YML124C, strain tub3, hits give low values 1.03 | S. cerevisiae deletion strains, locus YMR058W, strain fet3, hits give low values 0.999 | S. cerevisiae deletion strains, locus YMR078C, strain ctf18, hits give low values 1.04 | S. cerevisiae deletion strains, locus YMR125W, strain sto1, hits give low values 0.978 | S. cerevisiae deletion strains, locus YMR129W, hits give low values 0.997 | S. cerevisiae deletion strains, locus YMR205C, strain PFK2, hits give low values 0.973 | S. cerevisiae deletion strains, locus YMR223W, strain ubp8, hits give low values 1.06 | S. cerevisiae deletion strains, locus YMR231W, strain pep5, hits give low values 0.998 | S. cerevisiae deletion strains, locus YMR307W, strain GAS1, hits give low values 1.16 | S. cerevisiae deletion strains, locus YNL067W, strain RPL9B, hits give low values 0.984 | S. cerevisiae deletion strains, locus YNL071W, strain lat1, hits give low values 1.01 | S. cerevisiae deletion strains, locus YNL128W, strain TEP1, hits give low values 0.999 | S. cerevisiae deletion strains, locus YNL209W, strain ssb2, hits give low values 1 | S. cerevisiae deletion strains, locus YNL233W, strain BNI4, hits give low values 1.07 | S. cerevisiae deletion strains, locus YNL248C, strain rpa49, hits give low values 1.01 | S. cerevisiae deletion strains, locus YNL250W, strain rad50, hits give low values 1.05 | S. cerevisiae deletion strains, locus YNL271C, strain bni1, hits give low values 1.03 | S. cerevisiae deletion strains, locus YNL298W, strain CLA4, hits give low values 1.04 | S. cerevisiae deletion strains, locus YNL307C, strain MCK1, hits give low values 1.06 | S. cerevisiae deletion strains, locus YNL322C, strain KRE1 (second series), hits give low values 0.985 | S. cerevisiae deletion strains, locus YNR049C, strain mso1, hits give low values 0.991 | S. cerevisiae deletion strains, locus YNR052C, strain pop2, hits give low values 1.06 | S. cerevisiae deletion strains, locus YOL006C, strain TOP1, hits give low values 1.32 | S. cerevisiae deletion strains, locus YOL012C, strain htz1 1.34 | S. cerevisiae deletion strains, locus YOL147C, strain pex11, hits give low values 1.03 | S. cerevisiae deletion strains, locus YOR001W, strain rrp6, hits give low values 0.994 | S. cerevisiae deletion strains, locus YOR061W, strain CKA2, hits give low values 1.04 | S. cerevisiae deletion strains, locus YOR069W, strain VPS5, hits give low values 1.03 | S. cerevisiae deletion strains, locus YOR070C, strain gyp1, hits give low values 0.996 | S. cerevisiae deletion strains, locus YOR080W, strain dia2, hits give low values 0.989 | S. cerevisiae deletion strains, locus YOR083W, strain WHI5, hits give low values 1.02 | S. cerevisiae deletion strains, locus YOR106W, strain vam3, hits give low values 1 | S. cerevisiae deletion strains, locus YOR136W, strain idh2, hits give low values 1.04 | S. cerevisiae deletion strains, locus YOR144C, strain elg1, hits give low values 1.04 | S. cerevisiae deletion strains, locus YOR184W, strain ser1, hits give low values 1.05 | S. cerevisiae deletion strains, locus YOR265W, strain rbl2, hits give low values 0.993 | S. cerevisiae deletion strains, locus YOR270C, strain vph1, hits give low values 1.01 | S. cerevisiae deletion strains, locus YOR290C, strain snf2, hits give low values 0.954 | S. cerevisiae deletion strains, locus YOR316C, strain cot1, hits give low values 1.05 | S. cerevisiae deletion strains, locus YPL051W, strain arl3, hits give low values 1 | S. cerevisiae deletion strains, locus YPL055C, strain LGE1, hits give low values 1.07 | S. cerevisiae deletion strains, locus YPL078C, strain atp4, hits give low values 1.01 | S. cerevisiae deletion strains, locus YPL106C, strain sse1, hits give low values 0.975 | S. cerevisiae deletion strains, locus YPL240C, strain hsp82, hits give low values 0.99 | S. cerevisiae deletion strains, locus YPR119W, strain clb2, hits give low values 1.04 | S. cerevisiae deletion strains, locus YPR141C, strain kar3, hits give low values 1.04 | S. cerevisiae deletion strains, locus YPR163C, strain tif3, hits give low values 1.05 | S. cerevisiae deletion strains, locus YPR167C, strain met16, hits give low values 1.07 | S. cerevisiae deletion strains, strain wtn01, hits give low values 1.04 | S. cerevisiae strains, strain wild type, hits give low values 1.04
